GPR151 ag: activators of human GPR151 | Q8TDV0 | PathHunter beta-arrestin GPR151 cells, luminescence | activation, % at 11.2 µM | hit rate 1% among 650,000; in the data active = activation above about 4.9%;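 note: 0% = median of compound wells and 100% = cells with positive control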
FBW7 act: human FBW7 E3 ligase activation, primary screen | AlphaScreen FBW7–phospho-cyclin E peptide binding, activator screen | normalized activity (activation), % at 26.1 µM | hit rate 0.13% among 650,000; in the data active = normalized activity above about 1.9%;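 note: purified mutant Fbw7 with reduced substrate affinity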
TEAD-YAP inh: TEAD-YAP interaction inhibition | AID 1259422 | hit rate 1.4% among 640,000 | HEK-TIYL cells, TEAD-Gal4/YAP UAS-luciferase luminescence | inhibition, % at 9.12 µM; in the data active = inhibition above about 32%;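 note: 0% = median of test compound wells and 100% = reference inhibitor wells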
MITF inh: inhibitors of human MITF; O75030; AlphaScreen MITF homodimerization, bead proximity signal; inhibition, % at 2.6 µM; hit rate 0.91% among 650,000; AID 1259374; in the data active = inhibition above about 50%;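 note: 0% = vehicle wells with protein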
Target sequence (O75030 whole entry, looked up): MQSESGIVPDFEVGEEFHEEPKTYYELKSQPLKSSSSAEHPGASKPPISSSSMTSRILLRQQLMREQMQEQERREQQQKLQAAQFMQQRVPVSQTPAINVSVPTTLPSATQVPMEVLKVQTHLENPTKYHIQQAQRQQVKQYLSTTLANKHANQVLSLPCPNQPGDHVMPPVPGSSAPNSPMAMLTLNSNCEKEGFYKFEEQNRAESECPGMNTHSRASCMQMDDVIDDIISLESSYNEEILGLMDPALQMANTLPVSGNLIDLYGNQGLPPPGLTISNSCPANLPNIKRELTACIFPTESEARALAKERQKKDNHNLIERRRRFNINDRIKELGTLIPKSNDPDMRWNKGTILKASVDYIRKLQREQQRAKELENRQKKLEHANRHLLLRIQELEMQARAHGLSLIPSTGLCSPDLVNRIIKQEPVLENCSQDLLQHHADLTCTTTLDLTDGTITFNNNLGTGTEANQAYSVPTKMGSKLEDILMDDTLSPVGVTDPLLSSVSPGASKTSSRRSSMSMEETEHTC
GPR151 confirm: human GPR151 activation, confirmation screen; 6,700 tested, under 10 active; activation, % at 11.2 µM; GPR151 PathHunter beta-arrestin cells, luminescence, 90 min; % of EA-reagent control over plate median; shares compounds with GPR151 ag;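 active = mean percent activation across replicates above the confirmation screen cutoff of 4.91%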
GPR119 counter: activates human GPR119 in a GPR151 counter-screen | shares compounds with GPR151 ag | GPR119 PathHunter beta-arrestin cells, luminescence, 90 min; 0 = compound-well median, 100 = enzyme-acceptor control | activation, % at 11.2 µM | hit rate 0.3% among 6,700 | AID 1508611;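 active = mean percent activation in the counterscreen above 29.09%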;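 note: counterscreen on off-target GPR119 to flag nonselective hits from the GPR151 activator screen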
The depositor's hits bear a star; · = not tested or not shown. Most compounds without a hit are left out; they make up all but 3.5% or so of the library.

SMILES	GPR151 ag	FBW7 act	TEAD-YAP inh	MITF inh	GPR151 confirm	GPR119 counter
Cc1ccc(N=NNc2cccc([N+](=O)[O-])c2)cc1	5.9*	0.1	-4.0	-3.8	-0.2	-6.1
COc1ccc(S(=O)(=O)Oc2cccc(C=C3C(=O)NC(=O)NC3=O)c2)cc1	6.1*	-1.0	-9.8	-5.2	-0.1	7.5
CCOC(=O)c1c(NC(=O)CSc2nnc(CNC(=O)c3cccc(F)c3)n2-c2ccc([N+](=O)[O-])cc2)sc2c1CCCCC2	5.5*	-0.2	-3.1	-1.0	0.3	-0.7
Cc1cn2c(=O)c(C(=O)NOCc3cccc(C(F)(F)F)c3)cnc2s1	14.4*	0.2	-8.6	17.2	0.8	-2.5
Cc1cc2nc3c(=O)n(C4CCCCCC4)c(=O)[nH]c3nc2cc1N	5.1*	0.6	-20.4	5.4	2.4	8.1
Nc1nc(SCC(=O)NC2CCCCCCC2)n[nH]1	1.8	0.1	2.8	2.0	·	·
COc1ccc(-c2nc3cc(Cl)ccc3o2)cc1OC	5.8*	0.0	-44.0	7.8	0.9	-2.2
CCc1ccc(CNCc2cc(NC(=O)c3ccccn3)cc(C(=O)N(C)C)c2)cc1	10.1*	0.0	1.6	-4.7	0.9	9.7
Cc1cccc(CNC(=O)CC2C(=O)NCCN2Cc2c(F)cccc2Cl)n1 (stereo not drawn)	5.1*	0.0	9.4	-2.5	0.7	5.5
O=C(Nc1cccc(Cl)c1Cl)N[C@H]1C[C@H]2C(=O)N[C@H](Cc3ccccc3)C(=O)N2C1	-0.2	0.3	9.6	18.6	·	·
c1ccc(CN2CCN(Cc3nnnn3Cc3cccs3)CC2)cc1	5.9*	0.2	2.4	10.1	0.2	-3.1
c1ccc(CN2CCC(N3CCN(Cc4ccccc4)CC3)CC2)cc1	-0.5	0.2	2.0	23.8	·	·
COc1ccc(CNS(=O)(=O)c2ccc(C3CNC(=O)C3)cc2)cc1 (stereo not drawn)	-0.1	1.0	12.1	9.1	·	·
CSc1cccc(NS(=O)(=O)c2ccc3c(c2)OCCN3C)c1	5.0*	-0.2	18.7	0.6	0.4	6.4
Cc1nn(C)c(C)c1-c1nc(Nc2ccc(N3CCOCC3)cc2)c2ncn(Cc3ccc(C(F)(F)F)cc3)c2n1	-0.5	0.0	15.5	1.9	·	·
CC1(C)CC(Nc2nc3nonc3nc2NC2CCCC2)CCO1 (stereo not drawn)	2.1	-0.2	-3.6	10.8	·	·
Cn1c(N)c(C#N)c2nc3ccccc3nc21	1.0	0.8	-2.1	8.5	·	·
C=CCn1c(C)[n+](CC)c2ccc(C(=O)OCC)cc21	0.1	0.2	4.4	-4.8	·	·
CCCNC(=O)C(=O)Nc1ccccc1CC	6.7*	0.1	-2.5	-3.2	-0.4	-5.8
Cc1cc(C(=O)NCCc2ccc(S(N)(=O)=O)cc2)cs1	1.1	0.0	-5.6	-5.3	·	·
CC(=O)N(C)c1nnc(-c2ccccn2)s1	7.8*	-0.1	2.7	8.2	-0.5	6.8
CCOC(=O)c1c(CC(C)C)csc1NC(=O)C1CC1	0.8	-0.1	6.8	9.2	·	·
COc1ccccc1C1N=C(c2ccc(Cl)cc2)CC(c2cccc(OC)c2O)N1 (stereo not drawn)	0.6	0.1	-42.5	9.2	·	·
COc1cccc(C(=O)/C=C/Nc2cc(Cl)ccc2OC)c1	-3.1	0.4	-33.9	12.3	·	·
CC(NC(=O)C1CC1)C(c1cccs1)N1CCN(c2ccccc2)CC1 (stereo not drawn)	5.7*	0.0	2.3	9.9	1.1	8.5
SMILES	GPR151 ag	FBW7 act	TEAD-YAP inh	MITF inh	GPR151 confirm	GPR119 counter
CNS(=O)(=O)c1cc(O)c2c(S(=O)(=O)O)cc(S(=O)(=O)NC)cc2c1	-0.9	0.2	-4.9	11.7	·	·
CCc1ccccc1NC(=S)N(CCCN1CCCC(C)C1)Cc1cccs1 (stereo not drawn)	-1.3	-0.1	5.2	3.9	·	·
CCOC(=O)c1oc2ccccc2c1NC(=O)c1cccc(C)c1	1.3	0.0	1.6	-5.5	·	·
O=C(N/N=C/c1cccs1)c1cc2ccccc2cc1O	0.0	0.1	-4.1	8.6	·	·
COc1ccc(OCC(=O)N2CCN(C(=O)c3ccccc3)CC2)cc1	8.4*	-0.1	-2.8	9.0	0.5	10.1
COC(=O)C1=C(C(=O)OC)SC2(S1)C(C(=O)OC)=C(C(=O)OC)SC1=C2c2cc(C)c(C)cc2NC1(C)C	5.8*	-1.7	4.4	19.0	0.7	11.7
O=C(Cn1ncc2ccccc2c1=O)NNC(=S)NC1CC2CCC1C2 (stereo not drawn)	10.3*	0.6	5.3	4.9	0.1	8.3
Cc1cc(C)nc(SCc2cc(=O)c(OC(=O)Cc3ccc(F)cc3)co2)n1	-1.8	-0.1	-7.7	10.4	·	·
